The nature of assay [1]: NCI Yeast Anticancer Drug Screen. Data for the rad50 strain (AID 155).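 Note: 0% = growth of vehicle-only cultures of the same strain.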 The conditions noted are these: S. cerevisiae rad50 strain growth inhibition; at 50.0 µM; stronger effect = higher value. An outline of the steps:
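A DNA repair-deficient yeast mutant serves as the test organism; compound-induced growth inhibition is calculated against vehicle-treated cells.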

A short description of assay [2]: NCI Yeast Anticancer Drug Screen. Data for the mec2-1 strain (AID 157). The conditions noted are these: S. cerevisiae mec2-1 strain, at 50.0 µM, stronger effect = higher value. The method in brief:
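Each compound was tested on mec2-1 yeast, a strain altered in DNA damage repair or cell cycle control. Growth inhibition is reported relative to vehicle.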

A short description of assay [3]: NCI Yeast Anticancer Drug Screen. Data for the sgs1 mgt1 strain (AID 161).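 Note: 0% = growth of cultures given vehicle only.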 Particulars: S. cerevisiae sgs1 mgt1 strain, at 50.0 µM, stronger effect = higher value. An outline of the steps:
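Read-out: growth inhibition vs vehicle controls. Cells: mutant yeast strain deficient in DNA damage repair.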

The nature of assay [4]: NCI Yeast Anticancer Drug Screen. Data for the cln2 rad14 strain (AID 165).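 Note: 0% = growth equal to vehicle treated cultures.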 The conditions noted are these: S. cerevisiae cln2 rad14 strain, at 50.0 µM, stronger effect = higher value. An outline of the steps: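 Test compounds were added to cln2 rad14 yeast cultures; inhibition of growth was then determined by comparison with vehicle treatment.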
Assay [5] is described as follows: NCI Yeast Anticancer Drug Screen. Data for the bub3 strain (AID 167). The conditions noted are these: S. cerevisiae bub3 mutant strain, at 50.0 µM, stronger effect = higher value. The method in brief:
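Inhibition values come from growth of compound-treated mutant yeast normalised to vehicle-treated controls.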

A short description of assay [6]: NCI Yeast Anticancer Drug Screen. Data for the mlh1 rad18 strain (AID 175). The conditions noted are these: S. cerevisiae mlh1 rad18 strain growth inhibition; at 50.0 µM; stronger effect = higher value. An outline of the steps: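 Inhibition values reflect reduced growth of mutant yeast versus vehicle-treated controls following compound exposure; the mutations affect DNA damage repair.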

Each structure is given as a SMILES string. Several values for one entry are separate records, joined by “and”; a condition that tells them apart may be missing. Equal entries are not always repeated. About 79,000 compounds went through this panel and 15% of them were active in at least one assay; those are over-represented in the sample as a whole. Values without a mark were called inactive. Activity calls are given as the source filed them. Cut-off read from the data, not from the text of the source: active = growth inhibition above about 70%; inactive = the rest.

As to `OCCN=Cc1ccccc1O.OCCN=Cc1ccccc1O.[Ni]`, the growth inhibition was 32.2% in assay [1]; 7.3% in assay [2]; 17.9% in assay [3]; -26.4% in assay [4]; 12.8% in assay [5]; 18.4% in assay [6].
For `CCOP(=O)(CCC[N+](=O)[O-])OCC`, the growth inhibition is -12.1% in assay [1]; -11.9% in assay [2]; -18.7% in assay [3]; -15.8% in assay [4]; 1.35% in assay [5]; -7.65% in assay [6].
On to `CC(=O)O.CC(=O)O.CC(=O)O.CC(=O)O.CC(=O)O.CC(=O)O.O.[Ti].[Ti]`, for which the growth inhibition in assay [1] was -6.65%; in assay [2], -23.8%; in assay [3], -23.6%; in assay [4] it was -4.2%; in assay [5], -10.1%; in assay [6] it was -34%.
For the molecule `CC(=O)Nc1ccc(NN=O)cn1`, the growth inhibition in assay [1] is 40.9%; in assay [2] it was 4.7%; in assay [3], -15.9%; in assay [4], -7.95%; in assay [5], -37.8%; in assay [6], 12.2%.
In the case of `NC(CCP(=O)(O)O)C(=O)O` (stereo not drawn), the growth inhibition in assay [1] is 1.1% and -34.8%; in assay [2] it was -3.5% and -15.6%; in assay [3], -5.6% and -33.7%; in assay [4] it was -3.25% and 6.1%; in assay [5], 7.7% and -23.5%; in assay [6], -5.75% and -18.1%.
`N#CC(C#N)=Cc1cccc(C#N)c1`: the growth inhibition was -0.75% in assay [1]; 21.4% in assay [2]; -2.85% in assay [3]; 19.1% in assay [4]; -4.75% in assay [5]; 3.45% in assay [6].
For `Cc1cccc(C)c1OCC1=NCCN1`, the growth inhibition in assay [1] was 4.75%; in assay [2] it was 14.3%; in assay [3], 0.1%; in assay [4] it was -55.6%; in assay [5] it was 5.5%; in assay [6], -13.1%.
`COP(=O)(OC)/C(=C/c1c[nH]c2ccccc12)C(=O)O`: the growth inhibition was -12.7% in assay [1]; -71.6% in assay [2]; -55.9% in assay [3]; -34.9% in assay [4]; -20.7% in assay [5]; -32.2% in assay [6].
As to `O=c1c2cc(Br)ccc2[nH]c(=S)n1-c1ccc(Br)cc1`, the growth inhibition was 9.95% in assay [1]; -7.2% in assay [2]; 15.2% in assay [3]; 18% in assay [4]; 35.5% in assay [5]; 12.2% in assay [6].
For the molecule `O=C(C1CO1)C(Cl)(Cl)Cl` (stereo not drawn), the growth inhibition in assay [1] was -3.95%; in assay [2], -6.85%; in assay [3], 3.8%; in assay [4], -8.2%; in assay [5], -15.2%; in assay [6], -2.35%.
Consider `CC(=O)OC1CCC2(C)C3CCC4(C)C(c5ccc(=O)oc5)CC5OC54C3CCC2(O)C1` (stereo not drawn), for which the growth inhibition is 40% in assay [1]; 2.75% in assay [2]; 19.6% in assay [3]; -1.8% in assay [4]; -2.2% in assay [5]; 2.3% in assay [6].
For `O=C(C(Cl)Cl)N1CCCCC1`, the growth inhibition in assay [1] is -5.2%; in assay [2], -0.3%; in assay [3], -5.5%; in assay [4] it was 4.65%; in assay [5], 0%; in assay [6] it was 39.9%.
Consider `O=C(c1ccccc1)C1C(C(=O)c2ccccc2)N1C1CCCCC1` (stereo not drawn), for which the growth inhibition in assay [1] was 81.8% (active); in assay [2] it was 32%; in assay [3], 14.8%; in assay [4] it was 2.3%; in assay [5], 84.5% (active); in assay [6] it was 80.8% (active).
Turning to `CC1(C)CC(N)C(=O)c2ccccc21` (stereo not drawn), the growth inhibition in assay [1] was 7.25%; in assay [2] it was -20.6%; in assay [3], -5.6%; in assay [4], 14.2%; in assay [5] it was -4.4%; in assay [6], 29%.
On to `COc1cc2ccnc(C3(OC(=O)c4ccccc4)CCN(CCc4ccccc4)CC3)c2cc1OC`, for which the growth inhibition in assay [1] is -1.3%; in assay [2], -7.15%; in assay [3], -21.9%; in assay [4] it was -17.1%; in assay [5], 2.95%; in assay [6], -0.95%.
`CC(C)N1CCc2cc3c(cc2C1)OCO3`: the growth inhibition was 9.8% in assay [1]; 11.1% in assay [2]; 1.3% in assay [3]; 1.25% in assay [4]; -17.5% in assay [5]; 23% in assay [6].
In the case of `O=C(/C=C/c1ccc([N+](=O)[O-])cc1Cl)Nc1cccc(S(=O)(=O)F)c1`, the growth inhibition in assay [1] was 6%; in assay [2], 16.8%; in assay [3], -0.35%; in assay [4], 18.2%; in assay [5], -6.3%; in assay [6] it was -8.2%.
For `CC(N)CN.CC(N)CN.[Cl-].[O]=[Os+2]=[O]` (stereo not drawn), the growth inhibition in assay [1] was -31%; in assay [2], -13.4%; in assay [3] it was -16.6%; in assay [4], 2.05%; in assay [5] it was -16.1%; in assay [6] it was -13.6%.
`C/C=C/C1(CCCC)C(=O)NC(=O)NC1=O`: the growth inhibition in assay [1] is 9.8%; in assay [2], 3.35%; in assay [3], 4.15%; in assay [4] it was 8.75%; in assay [5], -2.6%; in assay [6] it was -20.8%.
In the case of `Nc1ncnc(N)n1`, the growth inhibition in assay [1] was -7.3%; in assay [2] it was -17.1%; in assay [3], 13.3%; in assay [4], -28.8%; in assay [5] it was -2.2%; in assay [6], -9.65%.
In the case of `O=C1CC(c2ccccc2)n2cccc21` (stereo not drawn), the growth inhibition is 8.1% in assay [1]; 2.2% in assay [2]; 4.85% in assay [3]; 24.8% in assay [4]; -8.95% in assay [5]; -27.8% in assay [6].
As to `O=C(O)CCCC1CCCCC1.[Ni]`, the growth inhibition is -6.95% in assay [1]; 14.8% in assay [2]; -2.1% in assay [3]; 16% in assay [4]; -10.8% in assay [5]; -18.6% in assay [6].
As to `CCC1(/C(C)=C/C(C)C)C(=O)NC(=O)NC1=O`, the growth inhibition in assay [1] is 15.8% and 16.3%; in assay [2], 12.8% and 4.6%; in assay [3] it was 1% and 6.15%; in assay [4], 8.8% and -11.4%; in assay [5], 4.65% and 2.35%; in assay [6], 4.15% and 5.05%.
In the case of `O=C(O)[C@@H](Cl)[C@@H](Cl)C(=O)O`, the growth inhibition in assay [1] is 30.7%; in assay [2], -11.4%; in assay [3], 22.9%; in assay [4] it was 6.7%; in assay [5], 9.55%; in assay [6] it was 17.9%.
For the molecule `CCN(CC)C(=O)CCN1CC1`, the growth inhibition in assay [1] is 10.4%; in assay [2], -0.65%; in assay [3] it was 12.3%; in assay [4] it was 19.5%; in assay [5], 5.1%; in assay [6], -1.25%.
For the molecule `O.O=C(O)C(=O)O.[NH2-].[Zn]`, the growth inhibition in assay [1] was -14.6%; in assay [2], 9.25%; in assay [3], -6.5%; in assay [4], 35.1%; in assay [5], -2.3%; in assay [6], -2.05%.
With `NCCN1CC2CCC(CC2)C1`, the growth inhibition in assay [1] was -53.1%; in assay [2], -48.3%; in assay [3], -27.1%; in assay [4], -5.75%; in assay [5] it was -3.55%; in assay [6] it was -11.7%.
Regarding `NS(=O)(=O)c1ccc([As](=O)(O)O)cc1`, the growth inhibition in assay [1] is -1.1%; in assay [2], -3.85%; in assay [3], 5%; in assay [4], -45.5%; in assay [5] it was 12.2%; in assay [6] it was -15.7%.

Values taken from PubChem BioAssay (NCI).
